# Experimental data from PubChem BioAssay.
# Values joined by “and” are separate entries in the source; they are usually repeats but may differ in a detail not shown here. Equal values may be shown once. Active and inactive are the calls of the source.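 How the source made its calls, unless noted: active means thallium flux through the channel raised or lowered by more than 3 SD from vehicle-only wells, actives on both sides; inactive means the rest.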
# Columns and labels:
# [1] = liver-stage malaria parasite growth inhibition, primary screen, cell-based, HepG2, luciferase luminescence, HepG2 viability (AID 624349; in the data active means parasite load remaining mostly below about 12%, no sharp cut-off; inactive means mostly above about 10%;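 further: 100% = mean of DMSO negative control wells on the same plate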); conditions: P. berghei liver stage in HepG2, luciferase luminescence, concentration not given here; parasite load remaining: stronger effect = lower value; viability: measured here: HepG2 viability without parasites
# [2] = target: 6-phosphogluconate dehydrogenase, decarboxylating (Homo sapiens) (UniProt P52209); assay: 6PGD enzyme inhibitors, primary screen, biochemical, human, recombinant enzyme, NADPH absorbance (AID 1159550;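 active means at least 20% inhibition of 6-phosphogluconate dehydrogenase activity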); conditions: recombinant 6PGD, NADPH absorbance 341 nm; at 10 µM; stronger effect = higher value
# [3] = modulation of C. elegans fzo-1 (AID 1259413; call rule not given here;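 further: fzo-1 mutant C. elegans worms in liquid wells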); conditions: C. elegans fzo-1 modulator screen, mean read-out; stronger effect = higher value
# [4] = differential killing of epithelial or mesenchymal cells, primary screen, imaging, PC-3E GFP, TEM4-18 mCherry, co-culture (AID 1345086;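 active means compounds killing one labelled cell type while sparing the other, by normalised counts and ratio limits, not self-fluorescent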;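 on all read-outs here: cells exposed to compound for 72 h before imaging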;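 on red/green cell ratio (normalised): normalised mesenchymal count divided by normalised epithelial count so high means epithelial killing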); conditions: imaging cell counts, at 1 µM; for red/green cell ratio (normalised): actives lie on both sides, counts scaled to control wells, 1 = unselective
# [5] = sensitizers of A549 cells to miR-34 induction, primary screen, imaging, A549 dox-inducible miR-34, nuclei and caspase counts (AID 1347080;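 active means compounds whose cell count with miR-34 switched on is under 0.7 times the count with it off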); conditions: A549 miR-34 inducible, Hoechst nuclei count, 48 h
# [6] = survival rescue of mitochondrial mutant cells in low glucose, primary screen, MELAS cybrids, Rieske KO mouse fibroblasts, CellTiter-Glo (AID 1508586;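 active means mean z-score across replicates of 1.96 or higher in either the MELAS or the Rieske mutant cell line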;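 further: z relative to plate mean and SD of compound and empty wells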)
# [7] = target: NAD(+) hydrolase SARM1 (Homo sapiens) (UniProt Q6SZW1); assay: SARM1 TIR NADase inhibitors, cell lysate, NAD-Glo luminescence (AID 1508614;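 active means compound whose remaining NAD level is above about 45 nM, limit read from the data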); conditions: SAM-TIR HEK293T lysate NADase, at 1 µM, stronger effect = higher value
# [8] = target: Mitogen-activated protein kinase 7 (Homo sapiens) (UniProt Q13164); assay: ERK5 transactivation activators in reporter cells, primary screen, cell-based, HTS (AID 1508626;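 active means luciferase signal above three times the same-plate solvent-only control wells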;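 further: luciferase driven by Gal4-ERK5 fusion binding five Gal4 sites before minimal TATA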); conditions: HeLa Gal4-ERK5 transactivation, 18 h, at 5 µM, stronger effect = higher value
# [9] = viability rescue of complex I mutant cybrids, primary screen, cell-based, galactose medium, ATP luminescence (AID 1645843;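 active means z-score of at least 1.8 in each of two replicates, scored against plate mean and spread of sample wells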;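 further: positive z means more ATP and so rescue of galactose-driven cybrid death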); conditions: complex I mutant cybrid cells, 72 h, stronger effect = higher value
# [10] = Cy5 fluorescence interference with SSB-bound oligo, artefact control for HCV NS3 helicase inhibitor project, biochemical, NIH Clinical Collection, E. coli SSB (AID 743268; call rule not given here)
# [11] = system: Hepatitis C virus NS3 helicase; assay: HCV NS3 helicase inhibitors, primary screen, biochemical, fluorescence polarization, NIH Clinical Collection (AID 743270; call rule not given here); conditions: NS3 helicase binding to Cy5-dT15 DNA, stronger effect = higher value, concentration not given here
# [12] = target: Single-stranded DNA-binding protein (Escherichia coli (strain K12)) (UniProt P0AGE0); assay: E. coli SSB displacement from DNA, counter-screen for HCV NS3 helicase inhibitor project, biochemical, fluorescence polarization, NIH Clinical Collection (AID 743271; in the data active means inhibition above about 28%); conditions: stronger effect = higher value, concentration not given here
# [13] = fluorescence interference in NS3h assay format, artefact control for HCV NS3 helicase inhibitor project, biochemical, NIH Clinical Collection (AID 743272; call rule not given here;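 further: HCV NS3 helicase with a Cy5 labelled single stranded DNA probe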); conditions: fluorescence interference counterscreen, stronger effect = lower value
# F380Y = assay: modulators of BK channel variants, profiling panel, selectivity assay, cell-based, U2OS BacMam, thallium flux, beta subunits (AID 1259406); conditions: at 30 µM;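 further: initial slope of Thallos dye fluorescence rise after thallium is added; log ratio against the mean of 0.3% DMSO vehicle wells on the same plate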
# F380Y/beta2Delta = assay: as above; conditions: at 30 µM
# [14] = target: Calcium-activated potassium channel subunit alpha-1 (Homo sapiens) + Leucine-rich repeat-containing protein 26 (Homo sapiens) (UniProt Q12791+Q2I0M4); assay: as above; conditions: F380Y/Slo1WT/gamma1, at 30 µM
# R275C = assay: as above; conditions: at 30 µM
# R275C/beta1 = assay: as above; conditions: at 30 µM
# R275C/beta2Delta = assay: as above; conditions: at 30 µM
# [15] = measured here: epithelial PC-3E GFP cell survival
# [16] = measured here: mesenchymal TEM4-18 mCherry cell survival
# [17] = stronger effect = lower value, cell number ratio, induced over uninduced
# [18] = measured here: relative caspase fold change +Dox/-Dox
# [19] = measured here: total cells with miR-34 induction, stronger effect = lower value
# [20] = measured here: total cells without miR-34 induction
# [21] = MELAS cybrid survival, CellTiter-Glo 48 h, stronger effect = higher value
# [22] = Rieske KO mouse fibroblast survival, CellTiter-Glo 72 h
# Sequence of Calcium-activated potassium channel subunit alpha-1 (Homo sapiens) + Leucine-rich repeat-containing protein 26 (Homo sapiens) (Q2I0M4 whole entry, looked up, one chain of several): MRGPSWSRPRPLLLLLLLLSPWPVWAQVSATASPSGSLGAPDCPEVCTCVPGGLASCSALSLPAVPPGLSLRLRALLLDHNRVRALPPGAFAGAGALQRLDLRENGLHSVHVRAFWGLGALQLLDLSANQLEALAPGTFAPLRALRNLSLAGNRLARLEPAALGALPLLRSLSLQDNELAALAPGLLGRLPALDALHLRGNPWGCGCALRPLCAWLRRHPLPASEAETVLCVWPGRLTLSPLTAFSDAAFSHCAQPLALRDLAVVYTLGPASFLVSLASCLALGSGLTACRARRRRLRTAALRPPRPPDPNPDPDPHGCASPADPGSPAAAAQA
# Sequence of NAD(+) hydrolase SARM1 (Homo sapiens) (Q6SZW1 whole entry, looked up, the tested form may be a part): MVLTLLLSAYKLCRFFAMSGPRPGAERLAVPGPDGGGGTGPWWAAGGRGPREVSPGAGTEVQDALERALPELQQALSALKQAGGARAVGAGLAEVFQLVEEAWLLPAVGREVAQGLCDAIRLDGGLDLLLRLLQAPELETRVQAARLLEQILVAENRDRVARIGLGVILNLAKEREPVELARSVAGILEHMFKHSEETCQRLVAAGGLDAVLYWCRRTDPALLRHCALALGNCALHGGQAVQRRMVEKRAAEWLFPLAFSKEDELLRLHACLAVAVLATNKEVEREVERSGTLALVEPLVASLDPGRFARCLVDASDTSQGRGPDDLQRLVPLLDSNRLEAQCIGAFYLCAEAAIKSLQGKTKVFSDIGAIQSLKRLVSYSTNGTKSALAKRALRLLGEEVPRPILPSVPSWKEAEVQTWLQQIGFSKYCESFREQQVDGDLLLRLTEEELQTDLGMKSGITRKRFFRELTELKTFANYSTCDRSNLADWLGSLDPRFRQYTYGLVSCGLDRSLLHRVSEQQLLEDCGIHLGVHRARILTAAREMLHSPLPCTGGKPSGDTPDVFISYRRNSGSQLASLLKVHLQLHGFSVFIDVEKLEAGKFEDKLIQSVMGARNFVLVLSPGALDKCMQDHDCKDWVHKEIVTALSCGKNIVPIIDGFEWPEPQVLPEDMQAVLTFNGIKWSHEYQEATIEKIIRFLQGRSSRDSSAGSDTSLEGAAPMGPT
# Sequence of 6-phosphogluconate dehydrogenase, decarboxylating (Homo sapiens) (P52209 whole entry, looked up): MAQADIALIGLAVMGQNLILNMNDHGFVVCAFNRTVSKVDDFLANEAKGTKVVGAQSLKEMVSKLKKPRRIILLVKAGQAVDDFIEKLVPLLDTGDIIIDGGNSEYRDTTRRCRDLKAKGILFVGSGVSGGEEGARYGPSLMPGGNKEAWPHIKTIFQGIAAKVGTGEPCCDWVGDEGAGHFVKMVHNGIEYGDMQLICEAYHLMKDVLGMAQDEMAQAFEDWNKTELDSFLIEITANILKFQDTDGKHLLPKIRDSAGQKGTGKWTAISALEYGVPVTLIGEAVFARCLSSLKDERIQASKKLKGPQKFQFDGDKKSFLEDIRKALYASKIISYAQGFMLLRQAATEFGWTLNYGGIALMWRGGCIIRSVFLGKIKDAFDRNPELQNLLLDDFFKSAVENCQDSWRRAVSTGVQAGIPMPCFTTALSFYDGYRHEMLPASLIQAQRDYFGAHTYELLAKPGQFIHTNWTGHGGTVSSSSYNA
# Sequence of Mitogen-activated protein kinase 7 (Homo sapiens) (Q13164 whole entry, looked up, the tested form may be a part): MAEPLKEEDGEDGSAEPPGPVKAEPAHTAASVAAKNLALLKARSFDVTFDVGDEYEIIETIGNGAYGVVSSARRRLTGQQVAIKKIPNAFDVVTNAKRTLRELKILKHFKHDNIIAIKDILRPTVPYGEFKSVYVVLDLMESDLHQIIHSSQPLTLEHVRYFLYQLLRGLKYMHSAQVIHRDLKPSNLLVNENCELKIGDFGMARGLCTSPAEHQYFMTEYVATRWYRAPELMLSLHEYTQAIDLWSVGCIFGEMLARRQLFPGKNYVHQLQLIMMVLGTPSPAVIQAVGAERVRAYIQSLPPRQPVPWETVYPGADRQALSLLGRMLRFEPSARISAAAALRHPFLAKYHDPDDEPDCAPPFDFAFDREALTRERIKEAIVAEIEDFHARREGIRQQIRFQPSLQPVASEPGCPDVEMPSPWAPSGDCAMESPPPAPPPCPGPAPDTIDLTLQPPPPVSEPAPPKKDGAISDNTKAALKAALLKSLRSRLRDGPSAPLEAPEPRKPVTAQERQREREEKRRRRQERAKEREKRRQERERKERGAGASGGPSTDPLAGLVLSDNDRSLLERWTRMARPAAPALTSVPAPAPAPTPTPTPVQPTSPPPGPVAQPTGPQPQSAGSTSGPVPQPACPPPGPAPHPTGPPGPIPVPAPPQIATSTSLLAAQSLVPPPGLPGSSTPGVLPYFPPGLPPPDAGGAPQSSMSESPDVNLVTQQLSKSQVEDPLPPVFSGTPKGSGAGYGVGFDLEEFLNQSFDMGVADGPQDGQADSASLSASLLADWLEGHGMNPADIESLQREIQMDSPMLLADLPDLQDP
compound,measurement,setting,value
CCCc1nc(C(C)(C)O)c(C(=O)OCc2oc(=O)oc2C)n1Cc1ccc(-c2ccccc2-c2nn[nH]n2)cc1,parasite load remaining,[1],123% (inactive) and 56.6% (inactive) and 38.5% (inactive)
same,viability,[1],84.8% and 93.3% and 100%
same,inhibition,[2],-1.37% (inactive)
same,mean signal,[3],232 (inactive)
same,red/green cell ratio (normalised),[4],1.07 (inactive)
same,normalised cell number,[4]; [15],1.01
same,normalised cell number,[4]; [16],1.08
same,fold change,[5]; [17],0.993 (inactive) and 0.942 (inactive) and 0.929 (inactive)
same,fold change,[5]; [18],0.262 and 5.26 and 0.77
same,cell count,[5]; [19],7890 and 12500 and 10500
same,cell count,[5]; [20],7940 and 13300 and 11300
same,z-score,[6]; [21],-0.0808 (inactive) and -0.0697 (inactive) and -0.516 (inactive)
same,z-score,[6]; [22],-0.0525 and -0.445 and -0.184
same,remaining NAD,[7],10 nM (inactive)
same,luciferase signal,[8],116 AU (inactive)
same,z-score,[9],0.375 (inactive)
CC(=O)O[C@]1(C(C)=O)CC[C@H]2[C@@H]3C[C@H](C)C4=CC(=O)CC[C@]4(C)[C@H]3CC[C@@]21C,parasite load remaining,[1],22.6% (inactive)
same,viability,[1],77.3%
same,fluorescence ratio,[10],0.99 (inactive)
same,inhibition,[11],-0.45% (inactive)
same,inhibition,[12],-0.48% (inactive)
same,fluorescence ratio,[13],0.97 (inactive)
same,inhibition,[2],2.85% (inactive)
same,mean signal,[3],251 (inactive)
same,fold change,[5]; [17],0.928 (inactive)
same,fold change,[5]; [18],1.75
same,cell count,[5]; [19],7550
same,cell count,[5]; [20],8130
same,remaining NAD,[7],10 nM (inactive)
same,luciferase signal,[8],68 AU (inactive)
same,z-score,[9],-1.19 (inactive)
same,log fold change Tl+ flux,F380Y,-0.0294 (inactive)
same,log fold change Tl+ flux,F380Y/beta2Delta,-0.0667 (inactive)
same,log fold change Tl+ flux,[14],-0.0359 (inactive)
same,log fold change Tl+ flux,R275C,-0.0267 (inactive)
same,log fold change Tl+ flux,R275C/beta1,0.0157 (inactive)
same,log fold change Tl+ flux,R275C/beta2Delta,0.0115 (inactive)
CCC(=O)OCC(=O)[C@@]1(OC(=O)CC)[C@@H](C)C[C@H]2[C@@H]3CCC4=CC(=O)C=C[C@]4(C)[C@@]3(Cl)[C@@H](O)C[C@@]21C,parasite load remaining,[1],87.4% (inactive) and 97.8% (inactive)
same,viability,[1],126% and 93.5%
same,fluorescence ratio,[10],1.01 (inactive)
same,inhibition,[11],0.45% (inactive)
same,inhibition,[12],2.57% (inactive)
same,fluorescence ratio,[13],0.96 (inactive)
same,inhibition,[2],-4.35% (inactive)
same,fold change,[5]; [17],0.914 (inactive) and 0.792 (inactive)
same,fold change,[5]; [18],1.6 and 1.23
same,cell count,[5]; [19],6840 and 6120
same,cell count,[5]; [20],7490 and 7730
same,z-score,[6]; [21],0.616 (inactive)
same,z-score,[6]; [22],1.23
same,remaining NAD,[7],10 nM (inactive)
same,luciferase signal,[8],188 AU (inactive)
same,z-score,[9],-1.24 (inactive)
same,log fold change Tl+ flux,F380Y,-0.163 (active)
same,log fold change Tl+ flux,F380Y/beta2Delta,-0.0617 (inactive)
same,log fold change Tl+ flux,[14],0.021 (inactive)
same,log fold change Tl+ flux,R275C,-0.105 (active)
same,log fold change Tl+ flux,R275C/beta1,0.0418 (inactive)
same,log fold change Tl+ flux,R275C/beta2Delta,0.0132 (inactive)
C#C[C@]1(OC(C)=O)CC[C@H]2[C@@H]3CCC4=CC(=O)CC[C@@H]4[C@H]3CC[C@@]21C,parasite load remaining,[1],26.4% (inactive)
same,viability,[1],96.7%
same,fluorescence ratio,[10],1.05 (inactive)
same,inhibition,[11],-3.18% (inactive)
same,inhibition,[12],7.15% (inactive)
same,fluorescence ratio,[13],0.89 (inactive)
same,inhibition,[2],-1.74% (inactive)
same,fold change,[5]; [17],0.989 (inactive)
same,fold change,[5]; [18],1.09
same,cell count,[5]; [19],9170
same,cell count,[5]; [20],9280
same,remaining NAD,[7],24 nM (inactive)
same,luciferase signal,[8],28 AU (inactive)
same,z-score,[9],-1.36 (inactive)
same,log fold change Tl+ flux,F380Y,-0.0982 (inactive)
same,log fold change Tl+ flux,F380Y/beta2Delta,-0.0589 (inactive)
same,log fold change Tl+ flux,[14],-0.0258 (inactive)
same,log fold change Tl+ flux,R275C,-0.00546 (inactive)
same,log fold change Tl+ flux,R275C/beta1,0.0232 (inactive)
same,log fold change Tl+ flux,R275C/beta2Delta,0.0192 (inactive)
COc1cc(OC)c2c(OC)c(-c3ccc4c(c3)OCO4)c(=O)oc2c1,inhibition,[2],-4.99% (inactive)
same,red/green cell ratio (normalised),[4],1.02 (inactive)
same,normalised cell number,[4]; [15],0.92
same,normalised cell number,[4]; [16],0.94
COc1cc(OC)c(-c2c(OC)cc(OC)cc2OC)c(OC)c1,inhibition,[2],11.7% (inactive)
same,red/green cell ratio (normalised),[4],1.06 (inactive)
same,normalised cell number,[4]; [15],0.99
same,normalised cell number,[4]; [16],1.04
